Measurements as given in PubChem BioAssay (Tox21).
Results filed as inconclusive are left out. Active and inactive are the calls of the source. Unless noted, calls come from the whole dose curve; as a rule, active = well fitted curve in the direction sought with a large enough effect in the repeat runs; inconclusive = weak or mixed curves; inactive = no such curve, though single readings can be large; an effect the other way counts as inactive or inconclusive.

Legend:
[1] = qHTS assay to identify aromatase inhibitors - cell viability counter screen (AID 743084);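 note: cells stimulated with testosterone during compound exposure; nearly all actives have a fitted effect of over 55% in size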
[2] = target: Aryl hydrocarbon receptor (Homo sapiens) (UniProt P35869); experiment: qHTS assay to identify small molecule that activate the aryl hydrocarbon receptor (AhR) signaling pathway (AID 743085);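 note: HG2L7.5c1 human HepG2 liver cells with stably integrated DRE-driven firefly reporter; series mostly up to about 70 µM; nearly all actives have a fitted effect of over 15% in size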
Aryl hydrocarbon receptor (Homo sapiens), sequence (P35869 whole entry, looked up): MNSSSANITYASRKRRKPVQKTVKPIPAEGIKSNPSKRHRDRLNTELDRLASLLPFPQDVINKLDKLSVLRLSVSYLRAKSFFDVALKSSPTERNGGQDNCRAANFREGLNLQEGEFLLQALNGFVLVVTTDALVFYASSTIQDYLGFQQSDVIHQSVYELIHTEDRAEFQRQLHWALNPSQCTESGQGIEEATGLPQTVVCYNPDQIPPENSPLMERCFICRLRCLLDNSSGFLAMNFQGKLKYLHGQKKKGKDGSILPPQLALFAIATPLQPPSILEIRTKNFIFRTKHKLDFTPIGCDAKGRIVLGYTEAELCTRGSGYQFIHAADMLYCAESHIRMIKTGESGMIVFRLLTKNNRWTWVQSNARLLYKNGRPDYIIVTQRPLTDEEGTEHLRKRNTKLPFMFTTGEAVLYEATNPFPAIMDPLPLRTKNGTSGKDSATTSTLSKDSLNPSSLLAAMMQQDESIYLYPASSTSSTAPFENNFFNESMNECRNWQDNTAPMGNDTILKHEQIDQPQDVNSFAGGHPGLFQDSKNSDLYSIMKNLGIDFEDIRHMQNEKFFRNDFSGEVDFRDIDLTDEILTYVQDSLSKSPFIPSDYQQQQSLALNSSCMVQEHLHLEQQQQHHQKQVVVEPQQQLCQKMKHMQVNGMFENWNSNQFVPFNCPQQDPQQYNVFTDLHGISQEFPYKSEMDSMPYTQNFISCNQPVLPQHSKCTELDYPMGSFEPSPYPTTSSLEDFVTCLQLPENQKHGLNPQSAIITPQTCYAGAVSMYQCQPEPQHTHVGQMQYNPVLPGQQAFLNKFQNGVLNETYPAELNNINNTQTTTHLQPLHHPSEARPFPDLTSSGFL
Summary of the method: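 Luminescence (ONE-Glo) from a dioxin-responsive-element luciferase reporter in HG2L7.5c1 HepG2 cells after 24 hr compound exposure at 37C; viability measured by CellTiter-Fluor fluorescence beforehand.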

[3] = qHTS assay to identify small molecule that activate the aryl hydrocarbon receptor (AhR) signaling pathway - cell viability counter screen (AID 743086);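 note: HepG2 liver cells carrying the AhR DRE luciferase reporter; series mostly up to about 70 µM; nearly all actives have a fitted effect of over 45% in size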
Summary of the method: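 HepG2-AhR-luc (HG2L7.5c1) cells, 4000/well, treated 24 h at 37 C with compound; viability measured as CellTiter-Fluor fluorescence after 30 min in the same wells as the luciferase read.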

[4] = qHTS assay to identify small molecule antagonists of the peroxisome proliferator-activated receptor gamma (PPARg) signaling pathway - cell viability counter screen (AID 743194); conditions: Potency: co-treated with 50 nM rosiglitazone unless noted; note: nearly all actives have a fitted effect of over 55% in size
Summary of the method: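 Cytotoxicity counter screen in PPARg-bla HEK293H cells, same wells as reporter assay. Compounds plus 50 nM rosiglitazone (final) for 17 h at 37 C, then viability read by CellTiter-Glo luminescence.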

[5] = qHTS assay for small molecule agonists of the antioxidant response element (ARE) signaling pathway (AID 743202; active = well fitted activation curve with a large enough effect in the signal ratio in the repeat runs, not every such curve was filed as active; the % refers to the signal ratio)
Summary of the method: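 ARE-bla HepG2 cells (beta-lactamase reporter under the antioxidant response element), plated 5 hours, then exposed to compounds 16 hours at 37 C. LiveBLAzer B/G FRET substrate added for 2 hours at room temperature; fluorescence intensity read.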

[6] = qHTS assay for small molecule agonists of the antioxidant response element (ARE) signaling pathway - cell viability counter screen (AID 743203; calls by dose curve; note: nearly all actives have a fitted effect of over 55% in size)
Summary of the method: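 Following 16 hrs of compound treatment at 37C, HepG2 cells with an ARE-controlled beta-lactamase gene were lysed with CellTiter-Glo. Luminescence was read after 30 min at room temperature.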

[7] = qHTS assay for small molecule activators of the heat shock response signaling pathway - cell viability counter screen (AID 743209); note: nearly all actives have a fitted effect of over 50% in size
Summary of the method: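 Readout: CellTiter-Glo luminescence, 30 min at room temperature. System: HSE-bla HeLa cells, 1500/well, plated overnight. Treatment: compounds in DMSO, 5 h at 37 C.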

[8] = qHTS assay to identify small molecule agonists of the peroxisome proliferator-activated receptor delta (PPARd) signaling pathway - cell viability counter screen (AID 743211); note: nearly all actives have a fitted effect of over 55% in size
Summary of the method: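 Viability was measured as CellTiter-Glo luminescence (30 min, room temperature) in the same wells as the beta-lactamase readout. GeneBLAzer PPARd UAS-bla HEK293H cells received compound after 5 h plating and were incubated 17 h at 37 C.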

[9] = target: Peroxisome proliferator-activated receptor delta (Homo sapiens) (UniProt Q03181); experiment: qHTS assay to identify small molecule agonists of the peroxisome proliferator-activated receptor delta (PPARd) signaling pathway (AID 743212; calls by dose curve)
Peroxisome proliferator-activated receptor delta (Homo sapiens), sequence (Q03181 whole entry, looked up): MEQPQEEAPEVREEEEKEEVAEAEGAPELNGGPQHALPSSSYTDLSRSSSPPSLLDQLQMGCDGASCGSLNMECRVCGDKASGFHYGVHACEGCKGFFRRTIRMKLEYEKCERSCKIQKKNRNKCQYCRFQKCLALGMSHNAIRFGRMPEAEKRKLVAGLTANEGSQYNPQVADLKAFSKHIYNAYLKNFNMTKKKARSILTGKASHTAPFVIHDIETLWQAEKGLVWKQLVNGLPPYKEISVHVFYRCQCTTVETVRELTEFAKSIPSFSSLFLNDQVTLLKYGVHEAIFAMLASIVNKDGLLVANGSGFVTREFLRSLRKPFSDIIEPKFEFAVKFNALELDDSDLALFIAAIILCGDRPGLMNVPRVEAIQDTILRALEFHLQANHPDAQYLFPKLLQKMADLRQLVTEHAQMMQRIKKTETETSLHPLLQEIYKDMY
Summary of the method: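 GeneBLAzer UAS-bla HEK293H cells carrying a PPARδ construct were exposed to compounds at 37 °C. Beta-lactamase activity was read by FRET fluorescence after 2 h at room temperature with LiveBLAzer B/G substrate.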

[10] = qHTS assay to identify small molecule antagonists of the peroxisome proliferator-activated receptor delta (PPARd) signaling pathway - cell viability counter screen (AID 743213); note: nearly all actives have a fitted effect of over 50% in size
Summary of the method: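 HEK293H PPARd UAS-bla cells, 5 h pre-incubation, compound + L165041 300 nM final, 17 h 37 C; B/G FRET substrate 2 h RT; then CellTiter-Glo 30 min RT, luminescence.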

[11] = target: Peroxisome proliferator-activated receptor delta (Homo sapiens) (UniProt Q03181); experiment: qHTS assay to identify small molecule antagonists of the peroxisome proliferator-activated receptor delta (PPARd) signaling pathway (AID 743215; active = well fitted inhibition curve with a large enough effect in the signal ratio in the repeat runs, not every such curve was filed as active; the % refers to the signal ratio;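 note: cells stimulated with agonist L165041 at 300 nM final during compound exposure; series mostly up to about 62 µM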)
Summary of the method: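 HEK293H UAS-bla, PPARd; agonist L165041 300 nM final with cpd in DMSO; 37 C 17 h; FRET substrate, RT 2 h; fluorescence intensity.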

[12] = qHTS assay to identify small molecule agonists of the farnesoid-X-receptor (FXR) signaling pathway - cell viability counter screen (AID 743218); note: nearly all actives have a fitted effect of over 45% in size
Summary of the method: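 Parallel cytotoxicity test: compound-treated (16 h, 37 C) HEK 293T FXR-bla reporter cells were lysed with CellTiter-Glo and luminescence recorded.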

[13] = qHTS assay to identify small molecule antagonists of the farnesoid-X-receptor (FXR) signaling pathway - cell viability counter screen (AID 743221; active = well fitted cell-killing curve with a large enough effect in the repeat runs, not every such curve was filed as active; note: nearly all actives have a fitted effect of over 50% in size)
Summary of the method: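 Cytotoxicity counter screen run in the FXR-bla reporter wells: HEK 293T cells exposed to compound with 50 uM (final) chenodeoxycholic acid for 16 h, 37 C, then viability measured by CellTiter-Glo luminescence after 30 min, room temperature.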

[14] = target: Peroxisome proliferator-activated receptor gamma (Homo sapiens) (UniProt P37231); experiment: qHTS assay to identify small molecule agonists of the peroxisome proliferator-activated receptor gamma (PPARg) signaling pathway (AID 743094; active = well fitted activation curve with a large enough effect in the signal ratio in the repeat runs, not every such curve was filed as active; the % refers to the signal ratio)
Peroxisome proliferator-activated receptor gamma (Homo sapiens), sequence (P37231 whole entry, looked up): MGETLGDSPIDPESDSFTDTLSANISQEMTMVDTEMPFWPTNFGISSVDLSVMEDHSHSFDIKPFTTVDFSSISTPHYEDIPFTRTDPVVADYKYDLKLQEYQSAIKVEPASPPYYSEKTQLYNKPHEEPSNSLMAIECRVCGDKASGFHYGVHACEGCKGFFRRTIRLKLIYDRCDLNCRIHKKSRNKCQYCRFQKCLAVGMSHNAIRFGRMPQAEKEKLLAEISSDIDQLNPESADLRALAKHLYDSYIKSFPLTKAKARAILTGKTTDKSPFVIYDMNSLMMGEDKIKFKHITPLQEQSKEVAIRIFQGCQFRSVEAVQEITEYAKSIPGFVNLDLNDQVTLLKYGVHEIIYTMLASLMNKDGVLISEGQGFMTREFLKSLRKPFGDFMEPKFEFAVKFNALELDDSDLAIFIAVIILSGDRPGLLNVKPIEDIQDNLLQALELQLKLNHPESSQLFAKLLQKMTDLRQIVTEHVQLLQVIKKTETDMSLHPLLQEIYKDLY
Summary of the method: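 Compounds dissolved in DMSO were added to PPARg UAS-bla HEK293H cells for 17 h at 37C, and reporter expression was quantified by fluorescence intensity after 1 h with LiveBLAzer B/G FRET substrate.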

[15] = target: Peroxisome proliferator-activated receptor gamma (Homo sapiens) (UniProt P37231); experiment: qHTS assay to identify small molecule antagonists of the peroxisome proliferator-activated receptor gamma (PPARg) signaling pathway (AID 743191; calls by dose curve; note: series mostly up to about 63 µM; nearly all actives have a fitted effect of over 30% in size)
Summary of the method: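 GeneBLAzer PPARg UAS-bla HEK293H cells, 5 h post-plating, exposed to compounds 17 h at 37C. LiveBLAzer B/G FRET substrate added for 1 h at room temperature; beta-lactamase reporter read by fluorescence intensity.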

[16] = qHTS assay for small molecule activators of the heat shock response signaling pathway (AID 743210; active = well fitted activation curve with a large enough effect in the signal ratio in the repeat runs, with a control signal flat, not every such curve was filed as active; the % refers to the signal ratio; note: series mostly up to about 63 µM)
Summary of the method: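 HSE-bla HeLa cells (beta-lactamase reporter under heat shock response elements), plated overnight, then exposed to compounds 5 h at 37 C; LiveBLAzer B/G FRET substrate added, 2.5 h at room temperature, fluorescence intensity read.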

[17] = target: Bile acid receptor (Homo sapiens) (UniProt Q96RI1); experiment: qHTS assay to identify small molecule antagonists of the farnesoid-X-receptor (FXR) signaling pathway (AID 743217; active = well fitted inhibition curve with a large enough effect in the signal ratio in the repeat runs, not every such curve was filed as active; the % refers to the signal ratio)
Bile acid receptor (Homo sapiens), sequence (Q96RI1 whole entry, looked up): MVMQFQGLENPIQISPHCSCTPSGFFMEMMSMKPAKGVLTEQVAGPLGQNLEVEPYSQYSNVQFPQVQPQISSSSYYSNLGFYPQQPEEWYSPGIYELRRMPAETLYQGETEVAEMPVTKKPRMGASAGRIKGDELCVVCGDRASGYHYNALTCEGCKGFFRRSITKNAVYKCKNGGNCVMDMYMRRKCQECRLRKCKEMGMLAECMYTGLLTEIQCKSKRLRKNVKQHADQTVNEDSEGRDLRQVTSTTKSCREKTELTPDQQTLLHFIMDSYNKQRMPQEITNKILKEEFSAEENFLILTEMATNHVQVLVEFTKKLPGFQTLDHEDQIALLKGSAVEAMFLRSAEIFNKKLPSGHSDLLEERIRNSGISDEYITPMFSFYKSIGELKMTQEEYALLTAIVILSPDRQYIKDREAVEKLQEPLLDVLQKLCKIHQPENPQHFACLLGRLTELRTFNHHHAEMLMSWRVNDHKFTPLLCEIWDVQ
Summary of the method: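 GeneBLAzer FXR-UAS-bla HEK 293T, CDCA-stimulated (50 uM final). Compound treatment 16 h, 37 °C. Detection: beta-lactamase cleavage of B/G FRET substrate, fluorescence.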

[18] = target: Vitamin D3 receptor (Homo sapiens) (UniProt P11473); experiment: qHTS assay to identify small molecule agonists of the vitamin D receptor (VDR) signaling pathway (AID 743222; calls by dose curve)
Vitamin D3 receptor (Homo sapiens), sequence (P11473 whole entry, looked up): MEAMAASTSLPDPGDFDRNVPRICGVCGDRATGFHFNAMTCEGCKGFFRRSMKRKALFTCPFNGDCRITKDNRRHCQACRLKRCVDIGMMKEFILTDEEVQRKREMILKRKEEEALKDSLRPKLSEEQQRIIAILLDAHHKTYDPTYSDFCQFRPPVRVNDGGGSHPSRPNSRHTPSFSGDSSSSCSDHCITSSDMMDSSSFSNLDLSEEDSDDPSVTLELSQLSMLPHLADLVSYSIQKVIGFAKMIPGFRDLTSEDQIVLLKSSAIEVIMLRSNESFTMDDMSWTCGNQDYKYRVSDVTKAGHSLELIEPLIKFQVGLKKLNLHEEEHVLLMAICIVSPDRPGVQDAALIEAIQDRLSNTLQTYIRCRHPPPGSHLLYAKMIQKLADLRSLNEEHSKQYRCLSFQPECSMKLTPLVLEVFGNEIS
Summary of the method: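 In VDR-bla cells, compound-induced beta-lactamase expression is quantified by FRET substrate fluorescence. Treatment lasts 16 h at 37C; substrate develops 2 h at room temperature.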

[19] = target: Vitamin D3 receptor (Homo sapiens) (UniProt P11473); experiment: qHTS assay to identify small molecule antagonists of the vitamin D receptor (VDR) signaling pathway (AID 743223; active = well fitted inhibition curve with a large enough effect in the signal ratio in the repeat runs, not every such curve was filed as active; the % refers to the signal ratio)
Summary of the method: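 Antagonist mode: compound added to VDR-bla cells alongside agonist 1alpha,25-dihydroxyvitamin D3 (3 nM final), incubation 16 h at 37C. Read-out is LiveBLAzer FRET fluorescence, 2 h at room temperature.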

[20] = target: Bile acid receptor (Homo sapiens) (UniProt Q96RI1); experiment: qHTS assay to identify small molecule agonists of the farnesoid-X-receptor (FXR) signaling pathway (AID 743220; active = well fitted activation curve with a large enough effect in the signal ratio in the repeat runs, not every such curve was filed as active; the % refers to the signal ratio)
Summary of the method: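 Beta-lactamase reporter under UAS control in GeneBLAzer FXR HEK 293T cells (5000/well) measured with LiveBLAzer FRET substrate after 2 h at room temperature. Compound exposure lasted 16 h at 37C.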

Measured: Potency

CC(C)(CO)CO
not listed: [14] | [15] | [16] | [17] | [18] | [19] | [20]
inactive: all other assays above

OCc1ccc(Cl)cc1Cl
not listed: [3] | [10] | [20]
inactive: all other assays above

Clc1cccc(Cl)c1NC1=NCCN1
not listed: [9] | [11] | [14] | [15] | [16] | [17] | [20]
inactive: all other assays above

OB(O)O
not listed: [4] | [10]
inactive: all other assays above

O=[N+]([O-])c1cc(C(F)(F)F)ccc1Cl
not listed: [9] | [10] | [11] | [16] | [17] | [18] | [19] | [20]
inactive: all other assays above

OC[C@H]1O[C@@H](Oc2ccc(O)cc2)[C@H](O)[C@@H](O)[C@@H]1O
not listed: [3] | [16] | [17] | [20]
inactive: all other assays above

CCN(CC)CCNC(=O)c1ccc(N)cc1
inactive: [1] | [2] | [3] | [4] | [5] | [6] | [7] | [8] | [10] | [12] | [13]

CC(=O)OC/C=C(\C)CCC=C(C)C
not listed: [3] | [17] | [18] | [19] | [20]
inactive: all other assays above

O=C(NCC1CCCCN1)c1cc(OCC(F)(F)F)ccc1OCC(F)(F)F (stereo unspecified)
inactive: [3] | [4] | [5] | [6] | [7] | [8] | [10] | [12] | [13] | [18] | [19]

CC[N+](CC)(CC(=O)Nc1c(C)cccc1C)Cc1ccccc1
not listed: [2] | [9] | [11] | [16] | [17] | [18] | [19] | [20]
inactive: all other assays above

CCCCCCCC(=O)O
not listed: [3] | [9] | [11] | [15] | [16] | [17] | [20]
inactive: all other assays above
